# System: HFF
# Assay: cell viability relative to DMSO control; higher = less cytotoxic
# Details: 1 µM; 72 h
# Description: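 Single-dose cytotoxicity screen of the MMV Pandemic Response Box at 1 uM on human foreskin fibroblasts (HFF), 72 h at 37 C. Viability measured by MTT (OD 550 nm) and normalised to the DMSO control (% survival).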
row,SMILES,cell viability
1,O=C(O)[C@H]1C2CCC(CC2)[C@@H]1Nc1nc(-c2c[nH]c3ncc(F)cc23)ncc1F,67%
2,NC(=O)c1cnccn1,68.1%
3,NC1C2CC3CC(C2)CC1C3 (configuration not stated),66.1%
4,CC1CCc2c(N3CCC(O)CC3)c(F)cc3c(=O)c(C(=O)O)cn1c23 (configuration not stated),59.7%
5,COc1ccccc1NC(=O)c1ccccc1Sc1ccc([N+](=O)[O-])cc1,55.7%
6,COc1cc(C2C3=C(CC(C)(C)CC3=O)Nc3ccccc3N2C(C)=O)ccc1OCc1ccccc1 (configuration not stated),67.1%
7,O=C(O)C[C@H]1CC[C@H](c2ccc(-c3ccc(Nc4ccc(C(F)(F)F)nc4)cn3)cc2)CC1,67.6%
8,CN(C)CCNC(=O)c1cccc2cccnc12,61.2%
9,O=C(c1ccccc1)N1CCN(c2ccccc2NC(=O)C(Cl)(Cl)Cl)CC1,65%
10,N=C(N)NCCCCC(=O)Nc1cc(C(F)(F)F)cc(NC(=O)c2cc(C(=O)Nc3cc(C(F)(F)F)cc(NC(=O)CCCCNC(=N)N)c3O[C@@H]3CCNC3)ncn2)c1O[C@@H]1CCNC1,57.6%
11,N#Cc1cc([N+](=O)[O-])ccc1Oc1ccccc1Cl,72.5%
12,NC(=O)c1ccc(I)c([N+](=O)[O-])c1,71.1%
13,O=c1cc(OCc2ccccc2)ccn1Cc1ccccc1,68.5%
14,CCc1nc2ccc(Cl)cn2c1C(=O)NCc1ccc(N2CCC(c3ccc(OC(F)(F)F)cc3)CC2)cc1,63.2%
15,c1cnc(NCc2ccc(CNc3ncccn3)cc2)nc1,67.2%
16,COc1ccc(SCC(=O)N2c3ccccc3Sc3ccccc32)cc1,69.2%
17,C[C@@H](NC(=O)c1cccc(-c2cnc(-c3cc4ccccc4cn3)[nH]2)c1)c1ccc(F)cc1,74.3%
18,CC(C)n1cnc2c(NCc3ccccc3)nc(NCc3ccccc3)nc21,65.3%
19,CC[N+]1(C/C2=C/CCCCCC2)CCC(NC(=O)C2c3cc(Cl)ccc3Oc3ccc(Cl)cc32)CC1 (configuration not stated),65.6%

row,SMILES,cell viability
1,Cn1cc(NC(=O)c2cc(NC(=O)c3ccc(/C=C/c4cnc5ccccc5c4)cc3)cn2C)cc1C(=O)NCCN1CCOCC1,69.2%
2,[N-]=[N+]=N[C@H]1C[C@H](n2ccc(=O)[nH]c2=O)O[C@@H]1CO,69.1%
3,CCc1ccc(C2CC(C(F)(F)F)n3ncc(C(=O)NCc4ccc(OC)cc4)c3N2)cc1 (configuration not stated),76.2%
4,O=C(/C=C/n1cnc(-c2cc(C(F)(F)F)cc(C(F)(F)F)c2)n1)NNc1cnccn1,59.7%
5,O=C(/C=C\n1cnc(-c2cc(C(F)(F)F)cc(C(F)(F)F)c2)n1)NNc1ccccn1,62%
6,CONC(=N)c1ccc(-c2ccc(-c3ccc(C(=N)NOC)cc3)o2)cc1,63.9%
7,O=c1[nH]cnc2c1ncn2[C@H]1CC[C@@H](CO)O1,72.2%
8,COc1ccc(CNC(=O)C(NS(=O)(=O)c2ccc3nc(C)sc3c2)C(C)C)cc1 (configuration not stated),64.5%
9,Cc1cc(CCOc2c(C)cc(-c3nnn(C)n3)cc2C)on1,69.2%
10,CCCCCCCCC(CP(=O)(O)C(C)N)C(=O)O (configuration not stated),61.8%
11,CCc1nc2ccccn2c1C(=O)NCc1ccccc1,66.8%
12,O=C(Nc1ccccc1)N(Cc1cc(Br)ccc1O)c1ccc(F)cc1,67.1%
13,Cc1cc(O)c2c(c1)C(=O)c1c(I)c(O)c(I)c(O)c1C2=O,71.9%
14,Clc1cc2nc(C3CCNCC3)n(Cc3ccc(CNCCc4c[nH]cn4)cc3)c2cc1Cl,65.3%
15,CC(=O)NC[C@H]1CN(c2ccc(N3CCSCC3)c(F)c2)C(=O)O1,67.2%
16,O=C(NCc1ccccc1Cl)c1cnc2ccccc2n1,71.4%
17,O=C(/C(=C/c1ccc(Cl)cc1Cl)n1ccnc1)c1ccc(Cl)cc1,74.8%
18,C[C@H](Cn1cnc2c(N)ncnc21)OCP(=O)(O)O,58.1%
